Compound activity (PubChem BioAssay)
Rows were chosen to be rich in hits. Some 2.6% of all compounds tested hit in one or more screens of this group.
LGR2 antag: blocks bursicon-induced cAMP signaling via Drosophila LGR2. inhibition, % at 9.99 µM. HEK293 LGR2, CRE-luciferase, bursicon-stimulated, 4 h. AID 720647. actives 0.35% (n = 380,000);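 active means drop in luminescence signal, shown as inhibition above about 50% in the replicate tests, limit read from the data, passing the limit was not always enough; inconclusive means probably only some replicates passing the limit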;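 further: agonist challenge used bursicon conditioned medium at about half maximal strength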
TWEAK Fn14 block: blocks TWEAK-Fn14 interaction in a reporter cell assay; TWEAK-stimulated Fn14 reporter cells, luciferase luminescence, 8 h; inhibition, % at 10 µM; actives 2% (n = 360,000); AID 1159606; in the data active means inhibition above about 50%
KKLEB tox: CF airway cell cytotoxicity counter-screen; KKLEB CF airway cells viability, ATPlite luminescence, overnight; active compounds read low; cells stimulated with P. aeruginosa culture filtrate; activity change (cytotoxicity), % at 5 µM; actives 0.36% (n = 360,000);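 active means corrected activity change at or below -50% at 5 µM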
EWS-Fli inh: EWS/Fli transcriptional activity inhibition. inhibition, % at 12.6 µM. actives 0.67% (n = 350,000). A673 NR0B1-luciferase reporter, viability-normalised. AID 651661;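 active means mean inhibition of at least 50% after viability correction, with every replicate also passing that limit; inconclusive means mean reaches 50% but only one of two replicates passes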;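 further: firefly luciferase signal divided by Alamar Blue viability fluorescence both relative to DMSO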
CF NFkB inh: cystic fibrosis NF-kB activation inhibition; KKLEB NF-kB-GFP reporter, PAF-induced, GFP fluorescence overnight; inhibition, % at 5 µM; actives 0.86% (n = 360,000); AID 588850;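 active means at least 50% inhibition at 5 µM, scaled per plate between neutral and stimulator controls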;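 further: PAF is a Pseudomonas aeruginosa culture filtrate used as stimulus; plate controls were PAF-stimulated DMSO wells for no effect and unstimulated DMSO wells for full effect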
TROY signal inh: TROY signaling inhibition. Q293 LMP1-TROYcd NF-kB luciferase reporter, 4 h. actives 0.98% (n = 360,000). inhibition, % at 10 µM;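 active means compounds whose plate-normalised and pattern-corrected inhibition of the luciferase reporter signal at the single screening dose is 50% or more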
Active calls of the source: *; ? = inconclusive; nt = no result given.

SMILES	LGR2 antag	TWEAK Fn14 block	KKLEB tox	EWS-Fli inh	CF NFkB inh	TROY signal inh
O=C(Nc1cc(Cl)ccc1Oc1ccccc1)c1cnccn1	nt	87.6*	-14.7	nt	-3.0	nt
C[C@@H]1CN([C@H](C)CO)C(=O)c2cc(NC(=O)Cc3ccccc3)ccc2O[C@@H]1CN(C)C(=O)Nc1cccc2ccccc12	6.0	nt	nt	13.0	nt	nt
CC(C)NC(=O)N(C)C[C@@H]1Oc2c(NC(=O)c3nc4ccccc4s3)cccc2C(=O)N([C@@H](C)CO)C[C@H]1C	6.0	nt	nt	-9.1	nt	nt
O=C(NCCCc1ccccc1)C1CC(=O)N(c2ccc3c(c2)OCCO3)C1 (stereo not given)	nt	71.0*	1.3	nt	7.0	26.2
O=[N+]([O-])c1c(Nc2ccc(O)cc2)cc(Cl)c2nonc12	41.2	67.4*	-76.5*	60.8*	102.6*	83.1*
O=C(C[C@@H]1C[C@H]2c3cc(NC(=O)C4CCC4)ccc3O[C@H]2[C@H](CO)O1)NCc1ccc(-c2ccccc2)cc1	17.1	nt	nt	20.1	nt	nt
FC(F)Sc1ccc(NC(=S)N2CCN(c3ccccn3)CC2)cc1	16.4	56.0*	-1.3	nt	6.2	12.4
Fc1cccc(Cl)c1CSc1ncn[nH]1	nt	-11.4	-11.8	nt	4.1	78.1*
CC(C)(CC(=O)N1CCN(c2ccc(Cl)cc2)CC1)CC1=NS(=O)(=O)c2ccccc2N1	nt	54.4*	-6.3	nt	5.5	39.2
COc1ccc2[nH]c3c(c2c1)CCN1C(=O)C(CC(=O)NCCN2CCOCC2)C[C@H](C(=O)N2CCCCC2)[C@@]31CCc1ccccc1 (stereo not given in full)	1.2	7.1	3.7	-1.3	-17.6	3.4
COc1ccc(OC)c2sc(N3CCc4ccccc4C3)nc12	-8.6	-16.0	-3.7	-12.4	7.3	-24.1
C[C@H](CO)N1C[C@H](C)[C@H](CN(C)Cc2ccccn2)Oc2cc(C3=CCCCC3)ccc2S1(=O)=O	5.4	nt	nt	21.4	nt	nt
COc1ccccc1C(=O)Nc1ccc2c(c1)OC[C@H](C)N(CC1CC1)C[C@@H](C)[C@H](OC)CN(C)C2=O	-0.2	nt	nt	7.4	nt	nt
Cc1ccc(NC(=O)c2cc(C)n(-c3cccc(C)c3)c2C)cc1	-65.4	36.7	-15.7	-97.3	-5.0	44.5
COC(=O)[C@H]1[C@H](CO)[C@H]2Cn3c(ccc(-c4cccc(F)c4)c3=O)[C@H]2N1Cc1ccncc1	-6.6	nt	nt	-55.2	nt	nt
COc1ccc(-c2nn(-c3ccccc3)cc2/C=C/C(=O)OCC(=O)Nc2ccccc2C#N)cc1	-2.1	-42.6	-70.1*	2.0	66.6*	15.2
Cc1cc(C(=O)COC(=O)C2=COCCO2)c(C)n1-c1ccccc1	91.0*	103.1*	-19.2	15.7	-0.2	87.1*
CCCn1c(=S)[nH]c2cc(C(=O)N3CCCC(C(=O)OCC)C3)ccc2c1=O (stereo not given)	nt	54.8*	-5.8	nt	-3.4	15.8
CCCC#Cc1ccc2c(c1)O[C@H](CN(C)Cc1cncnc1)[C@@H](C)CN([C@@H](C)CO)S2(=O)=O	-16.6	nt	nt	25.2	nt	nt
COc1ccc(Nc2oc(COc3ccc(Cl)cc3)nc2C#N)cc1	nt	88.1*	-9.3	nt	-2.9	32.4
O=C(c1ccc2c(Cl)c3c(nc2c1)CCCC3)N1CCN(c2ccc(F)cc2)CC1	22.9	-22.9	-13.9	5.1	28.7	-1.7
CC(C)[C@@H]1CC[C@@H](C)C[C@H]1OC(=O)C[n+]1cc(-c2ccc(Cl)cc2)n2c1CCCCC2	nt	63.9*	-44.3	30.8	47.7	49.5
N=C(N)SCc1cn(-c2ccccc2)nc1-c1ccc(Br)cc1	100.4*	0.9	-5.3	34.4	16.5	9.3
CCS(=O)(=O)N1CCC(NC(=O)C(Cc2cccc(OC)c2OC)NC(C)=O)CC1 (stereo not given)	7.8	85.0*	-0.9	-3.0	1.3	2.3
N#Cc1cnc(Nc2nc3ccccc3o2)nc1-c1ccccc1	nt	-3.1	8.6	nt	-60.4	6.9
SMILES	LGR2 antag	TWEAK Fn14 block	KKLEB tox	EWS-Fli inh	CF NFkB inh	TROY signal inh
Cc1cc(C)c(OCC(=O)Nc2cccc(NC(=O)c3ccco3)c2)c(Br)c1	21.2	55.9*	2.0	nt	4.1	48.8
CCOc1ccccc1NC(=O)CSc1nc2nc(-c3cccs3)cc(C(F)(F)F)c2c(=O)[nH]1	15.2	-10.8	-0.3	6.7	15.2	62.7*
O=S(=O)(c1ccccc1)c1ncc(C(F)(F)F)cc1Cl	nt	32.5	-85.5*	5.4	88.7*	46.0
Cc1cc(C(=O)N/N=C/c2ccc3c(c2)OCO3)c(C)n1-c1ccc(F)cc1	-18.6	2.9	-0.8	-7.2	-17.1	50.3*
COc1ccccc1CN1C[C@@H]2N[C@H](C1)C2c1ccc(-c2ccccc2OC)cc1 (stereo not given in full)	16.5	nt	nt	-17.0	nt	nt
O=C(C[C@@H]1C[C@H]2c3cc(NC(=O)CC4CC4)ccc3O[C@H]2[C@H](CO)O1)NCCN1CCCCC1	3.8	nt	nt	-5.2	nt	nt
CO[C@H]1CN(C)C(=O)c2ccc(NC(=O)c3nc4ccccc4s3)cc2OC[C@H](C)NC[C@@H]1C	-4.4	nt	nt	-3.4	nt	nt
CCOc1ccc2nc(NC(=O)c3cccc(-c4cc5ccccc5oc4=O)c3)sc2c1	-4.9	-79.1	-58.2*	-21.5	50.4*	-3.5
COc1ccc(/C=C/C(=O)c2oc3ccc(F)cc3c2C)cc1	nt	-9.2	-10.2	nt	-5.8	-33.6
COc1ccc(Nc2nc(NCc3cccs3)nc3ccsc23)cc1OC	-15.1	53.6*	-30.7	20.2	12.4	32.4
Cc1ccc(Cl)cc1N1CCN(C(=O)c2noc(C)c2[N+](=O)[O-])CC1	9.5	-0.9	-30.5	70.3*	49.4	6.5
N#Cc1ccc(CSc2nnc(-c3ccccc3)n2Cc2ccco2)cc1	nt	3.0	-8.4	nt	8.5	-27.4
CC(=O)[C@H]1CC[C@H]2[C@@H]3C[C@H](C)C4=CC(=O)CC[C@]4(C)[C@H]3[C@@H](O)C[C@]12C	-17.1	-25.6	19.8	8.6	56.6*	14.7
Cc1ccc2oc(C(Cl)(Cl)Cl)cc(=O)c2c1	-1.0	63.6*	-31.0	43.9	43.4	11.5
CCOC(=O)C1(CCOc2ccccc2)CCN(Cc2cccc(OCCO)c2)CC1	-8.7	-1.2	5.7	31.9	4.5	51.2*
Clc1ccc(C(c2nnnn2C2CCCC2)N2CCN(c3nc4ccccc4s3)CC2)cc1 (stereo not given)	6.5	73.9*	0.4	nt	8.8	59.2*
CC(C)C1C(=O)N(Cc2cn(Cc3ccco3)nn2)CCS(=O)(=O)N1Cc1ccc(-c2cccc(N(C)C)c2)cc1 (stereo not given)	-17.8	-3.9	-1.2	3.7	-5.8	-6.7
CC[N+]1(C)CCC(O)(/C=C/c2ccccc2)C(C(=O)/C=C/c2ccccc2)C1 (stereo not given)	24.1	64.6*	-14.6	7.6	40.0	12.3
Cc1ccc(NN2C(=O)C=C(c3ccccc3)C2=O)cc1	-22.7	16.2	-21.6	62.8*	38.0	-4.0
CCN(CC)c1ccc(/C=C2/C(=O)ON=C2C)cc1	-54.1	-5.9	-9.5	-4.2	-10.1	-71.1
Cc1noc(C)c1NC(=O)Nc1ccc2c(c1)C(=O)N([C@@H](C)CO)C[C@H](C)[C@@H](CN(C)C(=O)Cc1ccccc1)OCCCC[C@H](C)O2	-1.1	nt	nt	-6.0	nt	nt
CCN(CC)S(=O)(=O)c1cc(NC(=O)C2CCN(c3ncnc4sc(C)c(C)c34)CC2)ccc1Cl	39.0	96.8*	-18.4	33.3	25.8	64.3*
